We go through 43 sequences from publication PMC10726135, “HNF4α isoforms regulate the circadian balance between carbohydrate and lipid metabolism in the liver”.

In all, about 18,000 sequences were measured (“log2 normalized intensity”: median about 0.39, highest 2% from about 6.6 on). Many of the other results were omitted from the sample, so the highest values are more common in it than they were.

In the assay the target is T1, HNF4alpha2 (COS-7 nuclear extract) (Homo sapiens, UniProt P41235 1-474).
T1 sequence: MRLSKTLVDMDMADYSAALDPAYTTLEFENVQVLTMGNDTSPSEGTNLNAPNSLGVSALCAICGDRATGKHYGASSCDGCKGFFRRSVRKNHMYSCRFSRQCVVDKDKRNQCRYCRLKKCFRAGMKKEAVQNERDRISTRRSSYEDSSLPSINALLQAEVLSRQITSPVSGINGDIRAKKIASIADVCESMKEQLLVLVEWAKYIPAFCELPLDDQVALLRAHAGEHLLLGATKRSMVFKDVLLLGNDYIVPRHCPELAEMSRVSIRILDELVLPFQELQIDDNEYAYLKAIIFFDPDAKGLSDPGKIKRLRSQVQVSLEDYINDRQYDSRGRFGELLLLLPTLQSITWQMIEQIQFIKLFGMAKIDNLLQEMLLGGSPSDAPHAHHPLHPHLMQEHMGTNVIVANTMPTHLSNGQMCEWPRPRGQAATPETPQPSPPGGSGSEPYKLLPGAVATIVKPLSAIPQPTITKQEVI
Description: protein-binding microarray; COS-7 nuclear extract on double-stranded Agilent 4x180k PBM; binding buffer, salt, pH and temperature not given in the material; high values mean tight binding. The note with it: chain copies: 2; label: 3' end of strand 1 on the slide; dsDNA, one strand shown. In short, it runs like this:
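The binding signal is Agilent software's gProcessedSignal after background correction and normalization. Arrays were a custom Agilent SurePrint G3 4x180k design of double-stranded ~60-nt oligonucleotides with ~44,000 test sequences in quadruplicate, probed with nuclear extracts of COS-7 cells transiently expressing a human HNF4α isoform. Scans were made at 2-µm resolution on an Agilent G2565CA scanner.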
On to “TCCTATTCGGTGCTGACCTTTGTTCACATTGCCTAGGGAGATTAGAGTATCGGTCGA”, for which the binding signal turned out to be 5.89 log2 normalized intensity.
As to “TTCCCATTCATAAAATTACGCCACAGAGTTGCCTAGGGAGATTAGAGTATCGGTCGA”, the binding signal worked out at -0.871 log2 normalized intensity.
The value for “GCTATCTTATCTTTGACCTTACCAGCCCACGCCTAGGGAGATTAGAGTATCGGTCGA” was 2.3 log2 normalized intensity.
With “ATACTTTCAGCTAGCTGAGTGAGTAGGTTCGCCTAGGGAGATTAGAGTATCGGTCGA” the figure was 1.31 log2 normalized intensity.
In the case of “GTTGAGGAGTTTGTACTTTATCCTACAAGGGCCTAGGGAGATTAGAGTATCGGTCGA”, the binding signal worked out at 2.25 log2 normalized intensity.
The value for “AAAGGGCAAAGGTCAGCTCATTCCCTAGGGGCCTAGGGAGATTAGAGTATCGGTCGA” was 6.27 log2 normalized intensity; that for “GCATGGCTCAGTCCAAGTCCAAAGGTCTGAGCCTAGGGAGATTAGAGTATCGGTCGA” was 5.39 log2 normalized intensity.
For the sequence “TTTGCTCACTGTAACCTTTGCCCCCCAAGTGCCTAGGGAGATTAGAGTATCGGTCGA”, the binding signal is 8.54 log2 normalized intensity.
With “TCAGCCTTCTCCGCGGCGGGCCCTCGACCTGCCTAGGGAGATTAGAGTATCGGTCGA”, the binding signal came out at -0.582 log2 normalized intensity.
As for “TATCAGCTCTCCGTGGACTTTGCCCCCTACGCCTAGGGAGATTAGAGTATCGGTCGA”, the binding signal was found to be 11.1 log2 normalized intensity.
The value for “TGCCCTTTGCCTGGTGATCTTTGTTAGACCGCCTAGGGAGATTAGAGTATCGGTCGA” was 2.7 log2 normalized intensity; that for “CCAAAGTCCTTCCCAAGTCCTGCATGTGTTGCCTAGGGAGATTAGAGTATCGGTCGA” was 1.84 log2 normalized intensity.
Regarding “ACCGACCTTTGGTTCCTGAACTCAAACCCCGCCTAGGGAGATTAGAGTATCGGTCGA”, the binding signal was found to be 2.57 log2 normalized intensity.
For “ATTCTCTTATCTACTTTAAGATTTGACCCTGCCTAGGGAGATTAGAGTATCGGTCGA”, the binding signal stood at 5 log2 normalized intensity.
Consider “GGGGAGGGCATGGACTTTGGAATTAAGGAGGCCTAGGGAGATTAGAGTATCGGTCGA”, for which the binding signal was found to be 5.45 log2 normalized intensity.
The value for “ACTGCTCCAGTGGACATTGGCCCTTTGACCGCCTAGGGAGATTAGAGTATCGGTCGA” was 5.99 log2 normalized intensity; that for “GGTGACCCCTCAGTTTTTCTCTTTTGACCTGCCTAGGGAGATTAGAGTATCGGTCGA” was 4.09 log2 normalized intensity.
With “CCCCTCCCTCCGCAACCTTTACTCCTTGTGGCCTAGGGAGATTAGAGTATCGGTCGA”, the binding signal is 3.68 log2 normalized intensity.
In the case of “GTGACCTTTGACCTCAGAGAGCCGGAAACTGCCTAGGGAGATTAGAGTATCGGTCGA”, the binding signal stood at 7.21 log2 normalized intensity.
Consider “AGGCCCCAGCCACGCCCTCTAACCCAGGTTGCCTAGGGAGATTAGAGTATCGGTCGA”, for which the binding signal was determined as 3.08 log2 normalized intensity.
Turning to “ACCTTTGACCCTTCTCTGGGAGAAAGGGAGGCCTAGGGAGATTAGAGTATCGGTCGA”, the binding signal stood at 2.99 log2 normalized intensity.
Turning to “ATGTACATGGACTTTGAACCAAGATATGCTGCCTAGGGAGATTAGAGTATCGGTCGA”, the binding signal was determined as 6.75 log2 normalized intensity.
In the case of “AAACTTTAGTAGTCCAAAGCTCAGATTGCCGCCTAGGGAGATTAGAGTATCGGTCGA”, the binding signal came to 0.566 log2 normalized intensity.
The value for “GTCTGTTGACCTTTGGCCAAGGGCAGTGTTGCCTAGGGAGATTAGAGTATCGGTCGA” was 6.71 log2 normalized intensity; that for “CTGGGCCCTGCCTGACCTGCCCTTTGTCCCGCCTAGGGAGATTAGAGTATCGGTCGA” was 6.28 log2 normalized intensity.
For the sequence “AGAAGCCACTGCGACCTTTGCCCTCCCTAAGCCTAGGGAGATTAGAGTATCGGTCGA”, the binding signal was 7.38 log2 normalized intensity.
The value for “AAAGGTCATATCCAAAATATTTGCAGTGAGGCCTAGGGAGATTAGAGTATCGGTCGA” was 1.79 log2 normalized intensity; that for “CTCATTCTTGGAATGCATTGCAAGTCGTATGCCTAGGGAGATTAGAGTATCGGTCGA” was 1.17 log2 normalized intensity.
On to “GAATTCTTGACTTTGGACTTTCAAAAGTTAGCCTAGGGAGATTAGAGTATCGGTCGA”, for which the binding signal came out at 4.21 log2 normalized intensity.
“CCATAGCGAAGCCGGCGGCGGAATGCTTGTGCCTAGGGAGATTAGAGTATCGGTCGA”: the binding signal worked out at -0.837 log2 normalized intensity.
As for “CCAGTTTTCCCAAAGGAGCTTTATTGGTTCGCCTAGGGAGATTAGAGTATCGGTCGA”, the binding signal turned out to be 1.5 log2 normalized intensity.
On to “GGGCTTTTGTCACATTCCAGACTTTGTACAGCCTAGGGAGATTAGAGTATCGGTCGA”, for which the binding signal worked out at 4.95 log2 normalized intensity.
The value for “CTATGACCTTTCACCTTTTAGCTTGGCATGGCCTAGGGAGATTAGAGTATCGGTCGA” was 4.41 log2 normalized intensity; that for “GTGGTCCTAAGACTGACCTTTGATCATTTGGCCTAGGGAGATTAGAGTATCGGTCGA” was 8.56 log2 normalized intensity.
As for “ATCTCCAGATAAGACTTTGGACTTTGGACCGCCTAGGGAGATTAGAGTATCGGTCGA”, the binding signal amounted to 11.6 log2 normalized intensity.
With “AATCCCCTTCAAGTCTGAGATGAAGAGGCCGCCTAGGGAGATTAGAGTATCGGTCGA”, the binding signal is 0.649 log2 normalized intensity.
As for “TTCGGTGCTGACCTTTGTTCACATTTGTGCGCCTAGGGAGATTAGAGTATCGGTCGA”, the binding signal was found to be 5.06 log2 normalized intensity.
Regarding “CAAACTTCTCCACTCTTCATAATTACCATTGCCTAGGGAGATTAGAGTATCGGTCGA”, the binding signal was 0.957 log2 normalized intensity.
The value for “ACTGCCTGACCCCAAGTAATAGCCGTTTCTGCCTAGGGAGATTAGAGTATCGGTCGA” was 1.07 log2 normalized intensity; that for “ACCAACCTGTCCAAAGGTCATCTGTCACTCGCCTAGGGAGATTAGAGTATCGGTCGA” was 5.7 log2 normalized intensity.
“TGATTTGTATGATCTTGGGTATATCCTTTAGCCTAGGGAGATTAGAGTATCGGTCGA”: the binding signal stood at 1.54 log2 normalized intensity.
Consider “TGTCCAGCACACCTTTTTTTCATGCAAATTGCCTAGGGAGATTAGAGTATCGGTCGA”, for which the binding signal was 0.631 log2 normalized intensity.
Consider “TTTCATCTTCTTAGCCTTTGAACCCCACACGCCTAGGGAGATTAGAGTATCGGTCGA”, for which the binding signal was determined as 4.78 log2 normalized intensity.
